Screening data: PubChem, National Center for Advancing Translational Sciences (NCATS)
TDP-43 yeast inh = inhibitors of TDP-43 toxicity in yeast. TDP-43 expressing yeast growth rescue, BacTiter-Glo, 24 h. Potency, µM (doses to about 46.1 µM), without a hit: at the highest dose growth rescue (activation), actives largely listed as activators. hit rate 1.8% among 410,000. AID 652104; note: % of control where 0% means no effect; nearly all actives have a fitted effect of over 50% in size
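Galactose-induced TDP-43 yeast, OD600=0.02, compound pinned; 24 hr, 30 deg C; BacTiter-Glo luminescence for growth. Inhibitors of TDP-43 toxicity read as activators.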
Abeta rescue = compounds reversing amyloid beta toxicity in yeast | yeast expressing A-beta42, growth rescue, OD600, 48 h; response scale: 0% DMSO, 100% iron-clioquinol control | Potency, µM (top dose mostly 46.1 µM), actives largely listed as activators | hit rate 0.063% among 410,000; note: nearly all actives have a fitted effect of over 55% in size
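Yeast A-beta toxicity model in growth medium with pinned compounds, 48 h at 30 C; growth read as absorbance at 600 nm. Normalized to FeCl3/clioquinol equimolar mix (positive) and DMSO (negative).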
FUS suppressor = FUS proteinopathy suppression in yeast | Potency, µM (highest dose often 76.6 µM), usual class: activators | S. cerevisiae FUS-expressing, growth rescue, OD600, 24 h | hit rate 0.24% among 390,000;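 note: plate controls were DMSO vehicle for no effect and reference control for full effect; nearly all actives have a fitted effect of over 55% in size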
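Galactose (2%) drives FUS expression in yeast precultured in raffinose; seeding density OD 0.005. Test compounds incubated 24hr at 30C and 99% humidity before absorbance at 600 nm was measured.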
aSyn rescue = alpha-synuclein toxicity inhibition in yeast. hit rate 0.14% among 370,000. Potency, µM (top dose mostly 46.1 µM), without a hit: at the highest dose growth rescue (activation), most hits filed as activators. Yeast expressing alpha-synuclein, growth rescue, BacTiter-Glo, 24 h; note: % of control where 0% means no effect; nearly all actives have a fitted effect of over 65% in size
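Readout is rescue of growth in alpha-synuclein-expressing yeast, so inhibitors of toxicity appear as activators. Growth after 24 hr at 30 deg C in galactose medium is quantified by luminescence.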
Numbers without * were called inactive; [ ] = remark or other dose. Rows were chosen to be rich in hits. Some 2.1% of all compounds tested hit in one or more screens of this group. Calls come from the whole dose curve; as a rule, active = well fitted curve in the direction sought with a large enough effect; inconclusive = small, poorly fitted or top-dose-only effect, or another doubt; inactive = no such curve, though single readings can be large; an effect the other way counts as inactive or inconclusive. Potency is the fitted concentration of half-maximal effect.

Results for COc1cccc(-c2nnc(NC(=O)c3cccc(F)c3)o2)c1 ?
TDP-43 yeast inh: inconclusive; Abeta rescue: inactive; FUS suppressor: inactive; aSyn rescue: 13%

How did O=C(CCc1ccccc1)N(Cc1cccnc1)c1nc2c(F)cccc2s1 do in these assays?
TDP-43 yeast inh: 16µM*; Abeta rescue: inactive; FUS suppressor: inactive

Results for CCCCNC(=S)N1CCn2cccc2C1c1ccccc1 (stereo not drawn) ?
Abeta rescue: inactive; FUS suppressor: inactive; aSyn rescue: -6%

Results for O=C(CSc1nc2ccccc2n1Cc1ccccc1Cl)NN=C/C(Br)=C/c1ccccc1 ?
FUS suppressor: inactive

Results for CCOc1ccccc1NC(C)C(=O)Nc1cc(C(F)(F)F)ccc1N1CCOCC1 (stereo not drawn) ?
TDP-43 yeast inh: 13µM*; Abeta rescue: inactive; aSyn rescue: 13%

Results for Cc1ccc(C(=O)NC(C#N)=C(Cl)Cl)cc1 ?
TDP-43 yeast inh: 11µM*; Abeta rescue: inactive; FUS suppressor: inactive; aSyn rescue: 6%

Results for COc1ccccc1OCCN1CSC(=S)N(C)C1 ?
TDP-43 yeast inh: 20µM*; Abeta rescue: inactive; FUS suppressor: inactive; aSyn rescue: -67%

How did Cc1cc(C)c(Cn2cnc(-c3ccc([N+](=O)[O-])cc3)c2)c(C)c1 do in these assays?
TDP-43 yeast inh: -11%; Abeta rescue: inactive; FUS suppressor: inactive; aSyn rescue: -4%

What do the screens show for `CC(C(=O)Nc1ccccc1)N1C(=O)c2ccccc2C1=O` (stereo not drawn)?
TDP-43 yeast inh: 9%; Abeta rescue: inactive; FUS suppressor: inactive; aSyn rescue: 1%

How did COC(=O)C1CN(Cc2cn(Cc3ccc(C)cc3)nn2)CCS(=O)(=O)N1Cc1ccc(F)cc1 (stereo not drawn) do in these assays?
FUS suppressor: inactive

Results for COC(=O)[C@H]1C[C@@]2(N3CCCC3)c3ccccc3N[C@H]2N1S(C)(=O)=O ?
FUS suppressor: inactive

How did COc1ccc(CNC(=O)O[C@H]2CC[C@@]34CCCN3C(=O)CCC[C@H]4C2)cc1OC do in these assays?
FUS suppressor: inactive

Results for CC1(C(=O)NCc2ccc(C(F)(F)F)cc2)CCN1Cc1ccc(-c2ccccc2)o1 (stereo not drawn) ?
TDP-43 yeast inh: 19%; Abeta rescue: inactive; FUS suppressor: inconclusive; aSyn rescue: 16µM*

How did COc1ccc([C@H]2CC(=O)C=C(c3ccc(C(F)(F)F)c(C(F)(F)F)c3)C2)cc1OC do in these assays?
TDP-43 yeast inh: 6%; Abeta rescue: inactive; FUS suppressor: inactive; aSyn rescue: 12%

What do the screens show for `COc1ccc(C2Nc3ccccc3C(=O)N2c2cccc3ccccc23)cc1COc1c(C)cccc1C` (stereo not drawn)?
aSyn rescue: 4%

What do the screens show for `CCOc1ccc(/C=C2\SC(=S)N(CCC(=O)N(CCO)c3ccccc3)C2=O)cc1`?
TDP-43 yeast inh: 6%; Abeta rescue: inactive; FUS suppressor: inactive; aSyn rescue: 4%

What do the screens show for `COc1ccc(C(=O)N=c2nc(-c3ccccc3)n(-c3ccccc3)s2)cc1`?
aSyn rescue: 20%

What do the screens show for `COc1ccc(-c2nc(C(=O)NCC3CCCO3)cc3c2[nH]c2ccccc23)cc1` (stereo not drawn)?
TDP-43 yeast inh: 0%; Abeta rescue: inactive; FUS suppressor: inconclusive; aSyn rescue: -4%

Results for CC1=Nc2cc(C(=O)O)ccc2Sc2c(C)ccc(C)c21 ?
TDP-43 yeast inh: 25µM*; Abeta rescue: inactive; FUS suppressor: inactive; aSyn rescue: 7%

How did CN1/C(=C/C(=O)COC(=O)C2COc3ccccc3O2)C(C)(C)c2ccccc21 (stereo not drawn) do in these assays?
TDP-43 yeast inh: 32µM*; Abeta rescue: inactive; FUS suppressor: inactive; aSyn rescue: 2%

How did CCOc1ccc(-c2[nH]ncc2-c2ccc(OC)c(OC)c2)c(O)c1 do in these assays?
TDP-43 yeast inh: -6%; Abeta rescue: inactive; FUS suppressor: inconclusive; aSyn rescue: -4%

What do the screens show for `Cc1cccc(-n2nnc(C(=O)NC3CCCc4ccccc43)c2N)c1` (stereo not drawn)?
TDP-43 yeast inh: 16µM*; Abeta rescue: inactive; FUS suppressor: inactive; aSyn rescue: 0%

Results for COc1ccc(C2=CC(=O)C[C@H](c3ccc(OC)cc3)C2)cc1 ?
TDP-43 yeast inh: 14µM*; Abeta rescue: inactive; FUS suppressor: inconclusive; aSyn rescue: 5%

What do the screens show for `CCc1nnc(NC(=O)c2nc(S(=O)(=O)Cc3cccc(C)c3)ncc2Cl)s1`?
TDP-43 yeast inh: 11µM*; Abeta rescue: inactive; FUS suppressor: inactive; aSyn rescue: 17%

Results for COc1ccc(N=C2SCC(=O)N2Cc2ccccc2)cc1 ?
TDP-43 yeast inh: 13µM*; Abeta rescue: inactive; FUS suppressor: inactive; aSyn rescue: -14%

Results for Cn1ncc(Cl)c1C(=O)NC1C2CC3CC(C2)CC1C3 (stereo not drawn) ?
TDP-43 yeast inh: inconclusive; Abeta rescue: inactive; FUS suppressor: inactive; aSyn rescue: 8%

Results for COc1ccc(C)cc1NC(=O)c1ccc2c(c1)OCO2 ?
TDP-43 yeast inh: 13µM*; Abeta rescue: inactive; FUS suppressor: inactive; aSyn rescue: 10%

How did C=CCC[C@@H](CCCCC)OC(=O)/C=C/[C@H](O)[C@@H](O)C[C@H](O)CC=C do in these assays?
TDP-43 yeast inh: 28%; Abeta rescue: inactive; FUS suppressor: inconclusive; aSyn rescue: 20µM*

How did O=C(Nc1ccccc1Oc1ccccc1)c1cnccn1 do in these assays?
TDP-43 yeast inh: 16%; Abeta rescue: inactive; FUS suppressor: inactive; aSyn rescue: -7%

What do the screens show for `COc1ccc(CCC(=O)NCCOc2ccc(Cl)cc2)cc1`?
TDP-43 yeast inh: 8.9µM*; Abeta rescue: inactive; FUS suppressor: inactive; aSyn rescue: 2%

Results for Oc1ccc(/C=N/Nc2ccc(C(F)(F)F)cn2)cc1 ?
TDP-43 yeast inh: 10µM*; Abeta rescue: inconclusive; FUS suppressor: inactive; aSyn rescue: -24%

Results for CC1CCc2onc(C(=O)NCc3ccco3)c2C1 (stereo not drawn) ?
TDP-43 yeast inh: 25µM*; Abeta rescue: inactive; FUS suppressor: inactive; aSyn rescue: 0%

What do the screens show for `O=C(c1ccc(-c2ccccc2Cl)o1)N1CCN(c2ccccc2O)CC1`?
TDP-43 yeast inh: 22µM*; Abeta rescue: inactive; FUS suppressor: inactive; aSyn rescue: inconclusive

How did O=C(CN(C(=O)OCC1c2ccccc2-c2ccccc21)[C@@H](Cc1ccccc1)C(=O)O)OCc1ccc(C(=O)NCc2ccccc2)cc1 do in these assays?
FUS suppressor: 25µM*

Results for Cc1ccc2c(CC(=O)N(Cc3ccc(N(C)C)cc3)Cc3ccco3)coc2c1C ?
TDP-43 yeast inh: 6%; Abeta rescue: inactive; FUS suppressor: inactive

Results for CC[C@@H]1C(c2ccccc2)=NN(c2ccc(Br)cc2)[C@H]1C(=O)N1CCOC1=O ?
TDP-43 yeast inh: inconclusive; Abeta rescue: inactive; FUS suppressor: inactive; aSyn rescue: inconclusive
